Measured values reported in ChEMBL document CHEMBL3988442, “University of Dundee, Small-Polar-MMV Screening Library” (2021).
Hit rate of the full screen: of about 48,000 compounds, about 13,000 (27%) showed an effect of 50% or more. Some of the results follow.

Each compound was assayed on Wolbachia pipientis (assay: Anti-Wolbachia Cell-Based Screen). Conditions: 5 µM.
Type: functional
Design: scale not given: in the data most compounds retested in dose-response had high values

Compound | Percent Effect [%]
CC(=O)NCCC(=O)NCCCOc1c(C)cccc1C | 1.2
O=C(N1CCCC1)N1C[C@H]2CC[C@@]3(N=C(c4ccccc4)NC3=O)[C@H]2C1 | -1.269
O=C1CN(C(=O)c2ccc(Cl)cc2)CC(O)CN1Cc1cccs1 (centres undefined) | 98.52
CN(C)C(=O)c1cccc(CCNc2ccccc2S(C)(=O)=O)c1 | -12.66
Cc1ccc(-c2cn3c(n2)CO[C@@H](CNCc2cnn(C)c2)C3)cc1 | 12.36
Cl.O=C(O)[C@@H]1CCCN1c1nccc(Nc2ccccc2)n1 | 110.6
C1CCC(c2nnc3sc(C4CCOC4)nn23)C1 (centres undefined) | 100.6
CC(C)(C)c1nnc(CN2CCN(C(=O)CC3CCCCC3)CC2)o1 | -4.944
CCN1CCN(C2CCN(Cc3nnc(C(C)(C)C)o3)CC2)C1=O | -3.577
CN1C(=O)CCN(C(=O)C2CC=CC2)c2ccccc21 | 2.91
O=C(CNC1CCc2ncnn2C1)N(C1=CCCCC1)C1CC1 (centres undefined) | -15.4
O=C1NCCCCC1NC(=O)N1CCCc2ccccc21 (centres undefined) | 0.9845
CN1CCN(C2CCN(CCOc3ccc(F)cc3)CC2)C1=O | -2.232
CSCc1nc(CCNC(=O)c2cnn(C(C)C)c2)cs1 | -0.3441
O=C(NCc1cccnc1)[C@@H]1C[C@H]2[C@H](CCN2c2ncc(F)cn2)O1.O=C(O)C(F)(F)F.O=C(O)C(F)(F)F | -1.497
CC(C)N1CCC(c2ccnc3c(C(=O)N4CCCC4)ncn23)CC1 | -18.47
CC(C)CN1C(=O)C2(CCN(Cc3ccc(F)cc3)C2)c2ccccc21 (centres undefined) | 132
CN1CCCN(c2nccc(-c3c[nH]c4ccc(Br)cc34)n2)CC1 | 88.95
CC(C)NC(=O)[C@@H]1CN(C(=O)C2CC2)C[C@]12Cc1ccccc1C(=O)N2 | 129.2
Cc1ccc(C)c(C(=O)Nc2ccc(OC3CCN(C)CC3)cc2)c1 | -4.844
Cc1noc(C)c1CN(C)CCC(=O)N1CCc2sccc2C1 | -7.36
CCc1cc(CN2CCC(CCC(=O)Nc3ccccc3Cl)CC2)on1 | 3.381

Compound | Percent Effect [%]
COCCn1/c(=N\C(=O)CN(C)S(C)(=O)=O)sc2cc(Cl)ccc21 | -11.47
O=C1NCCN(Cc2cccnc2)C1CC(=O)N1CCc2n[nH]cc2C1 (centres undefined) | -19.58
CNc1nc2c(c(C(=O)N3CCCC3)n1)CN(C(=O)CCSC)CC2 | 109.5
CN(CCN1CCCCCC1)c1nccc(N2CCC(O)C2)n1 (centres undefined) | 17.45
O=S(=O)(N[C@H]1CC[C@H]1NC1Cc2ccccc2C1)c1cccnc1 | 1.504
O=C1NCc2ccccc2CC12CCCN(Cc1ccsc1)C2 (centres undefined) | 112.5
CN(C)C(=O)CN1C(=O)CO[C@@H]2CN(c3ccccn3)C[C@H]21.O=C(O)C(F)(F)F | -2.034
O=C(CCC(=O)N1CCOCC1)NCc1cccnc1-n1cccn1 | 4.294
CCn1ccc2ccc(CN3CCCC3c3nc(C(C)C)no3)cc21 (centres undefined) | -10.44
COc1c(CNCC(O)c2ccc(C)cc2)c(C(C)C)nn1C (centres undefined) | 85.73
CCn1nc(C)c(CNC(=O)NCC(C)(O)c2ccsc2)c1C (centres undefined) | -9.413
CCOc1ccc(CNCCCn2ccnc2)cc1Cl.Cl.Cl | 1.454
COC(=O)CC1CCN(C(=O)c2ccccc2-n2nnnc2C)CC1 | 87.7
CN(CC1CN(Cc2cn3ccsc3n2)CCO1)c1cccnn1 (centres undefined) | 13.06
COc1ccc(C(=O)NS(=O)(=O)c2ccc(C#N)cc2C(F)(F)F)cc1 | -4.886
CCc1nc(CN2CCCC(NCCn3cncn3)C2)no1 (centres undefined) | 25.84
CC(C)Cn1cnc(S(=O)(=O)NCCc2nnc3ccccn23)c1 | 8.202
CCc1nc(CN2CCOC(CN(C)c3cccnn3)C2)cs1 (centres undefined) | -6.381
Cc1cc(C)n(Cc2ccc(-c3noc(C(=O)NCCO)n3)cc2)n1 | 112.8
CCOCC1CN(C(=O)c2cnoc2C)Cc2cn(CC3CC3)nc21 (centres undefined) | -17.44
O=C(O)C(=O)O.c1cnc(-c2noc(C3CN(Cc4ccc5c(c4)CCO5)C3)n2)cn1 | 6.909
CC(=O)c1ccc(C(=O)NCc2ccnc(N(C)C)n2)cc1 | -2.815

Compound | Percent Effect [%]
Cc1ncc(CN(C)CC2CCCN2c2cccnn2)s1 (centres undefined) | 0.5019
CC(C)n1c2ccccc2c2c1cc(C(=O)N(C)C)n2C | 109.8
CC(=O)N1CC2C[C@]2(NC(=O)c2ccco2)C1 (some centres undefined) | -12.88
Cc1nn(C)c(C)c1C1CCCN1Cc1nc(C2CC2)no1 (centres undefined) | -2.837
Cn1ccnc1CN(CCCO)CC(F)(F)F | -6.784
O=C(CCc1ccccc1)N1CCC(N2CCNC2=O)CC1 | 0.2283
c1ccc(C(c2ccccc2)N2CCN(CCn3cncn3)CC2)cc1 | 0.8212
Cc1cc(C)c(C(=O)N[C@H](C(N)=O)c2ccccc2)c(=O)[nH]1 | 4.18
Fc1cccc(CNCC2Cn3nncc3CO2)c1 (centres undefined) | -13.19
CC[C@@H](C)[C@@H](N)C(=O)Nc1cccc(-c2cnc(N(C)CCO)nc2)c1 | 118.1
Cc1nn(C(C)(C)C)c(=O)n1CC(=O)NC(C)(C)C | -3.979
COc1cc2cc3c(nc2cc1OC)OCCN(CC1CC1)C3 | 154.4
CCNC(=O)CCS(=O)(=O)Cc1ccn(-c2cccc(F)c2)n1 | -7.781
CC(C)CC1COCCN1C(=O)Cc1cccs1 (centres undefined) | -4.501
Cc1cnn(CCNC(C)c2nnc(-c3cccc(Cl)c3)o2)c1 (centres undefined) | -21.78
CCOCCN1CCN(CCC(=O)N2CCCCC2)CC1 | -4.912
CC(C)NC(=O)COc1ccc(-c2nc(C(C)C)no2)cc1 | 114.1
Cc1ccc(C)c(-n2ncc(C(=O)N(C)CCc3ccccn3)c2N)c1 | 159.7
O=C1C[C@@H]2CCN(Cc3ccccc3)C[C@@H]2CCN1C1CCCCC1 | -3.832
Cc1cc(C(F)(F)F)nc(N2CCN(Cc3nccn3C)CC2)n1 | -22.48
CNC(=O)[C@@H]1C[C@@H](NC(=O)CCCc2cccs2)CN1C1CCOCC1 | -14.74
CC(C)CC(=O)N1CC(=O)c2sc(NCCc3ccccc3)nc2C1 | 112.3

Compound | Percent Effect [%]
CN1CCN(Cc2ccccc2CNC(=O)c2ccc(Cl)cc2F)CC1 | -10.17
Cc1ccc(NC2CCN(C(=O)CCC3CCCO3)CC2)nn1 (centres undefined) | -9.533
Cc1ccc(N2C(=O)N[C@@H]3CCN(C(=O)C4CC4)[C@@H]3C2=O)cc1 | 11.16
CC(C)c1nc(C2CCCN2c2ncc(C(N)=O)cc2Cl)no1 (centres undefined) | -26.86
COc1cccc(OCC2CCCN(C(C)=O)C2)c1 (centres undefined) | -1.082
N#Cc1cccnc1N1CCC2(CCCN(C3CCOCC3)C2=O)C1 (centres undefined) | -10.29
CCN(CC(F)(F)F)C(=O)C1CCCN(Cc2cscn2)C1 (centres undefined) | 6.1
Cc1noc(C)c1CN1CC2(CCN(C(=O)c3cscn3)CC2)CC1=O | 4.447
c1cnc(N2CCO[C@H]3CN(CC4CCCC4)C[C@H]32)cn1 | 112.8
COc1ccc2c(c1)OCC(Cc1ccnc(N)n1)C2 (centres undefined) | -14.38
CC(C)n1c2ccccc2c2c1cc(C(=O)NC1CC1)n2C(=O)N(C)C | 111.7
CN1CCN(C)c2cc(NC(=O)c3cc[nH]n3)ccc2C1 | 95.27
O=C(NCC1CC1)N1CCN(Cc2ccc3c(c2)OCCO3)CC1 | 1.258
O=C(NCc1ccnc(O)c1)NCC1CCCC1 | -3.505
COCC1CN(C(=O)Nc2cc(Cl)cc(Cl)c2)CCO1 (centres undefined) | -11.38
Cc1cncc(C(=O)N2C[C@@H]3CN(S(C)(=O)=O)CCO[C@@H]3C2)c1.O=C(O)C(F)(F)F | 122.6
Cc1cc(NC(=O)CN2CCC(N3CCNC3=O)CC2)on1 | 131.4
CCc1cc(CN(C)Cc2nc(-c3sccc3C)oc2C)on1 | -5.101
Cn1ccnc1CN1CCC(Cc2ccccn2)CC1 | 101.7
O=C(Nc1ccccc1)NC1CCN(C2CCOC2)CC1 (centres undefined) | -12.98
CN(C(=O)CN1CCCC1=O)C1CCCN(C2Cc3ccccc3C2)C1 (centres undefined) | -3.019
CCN(Cc1ccc(C)o1)C(=O)C(C)n1ccnc1C(C)C (centres undefined) | 103.3

Compound | Percent Effect [%]
CO[C@@H]1CC[C@H]2[C@H]1OCCN2C(=O)c1ccc(C)o1 | -15.27
Cc1ccc(C(=O)N(C)Cc2ccc(Br)o2)c(=O)[nH]1 | 131.8
COc1cc(N2CCC3(CCN(Cc4nccs4)CC3)C2)ncn1.O=C(O)C(F)(F)F | 189
COc1cccc(C(O)CN2CCN(C(=O)CCC(C)C)CC2)c1 (centres undefined) | -9.64
O=S(=O)(C1CC1)N1CCO[C@H]2[C@H](OCC3CCCC3)CC[C@@H]21 | -8.752
N[C@H]1CN(C(=O)c2ccccc2Oc2ccccc2)C[C@@H]1C1CC1 | -0.964
COc1cccc2c1OCC(CNC(=O)Cc1cnccn1)C2 (centres undefined) | -6.368
CCN1CCCC(c2c(-c3ccccc3)ncn2CCCO)C1 (centres undefined) | -4.818
CCCN(C(=O)CS(=O)(=O)c1ccccc1)c1cccc(C)c1 | -28.2
COc1ccc(CN2Cc3nnn(C)c3C(COCCN(C)C)C2)cc1.O=C(O)C(F)(F)F.O=C(O)C(F)(F)F (centres undefined) | 106.7
F[C@@H]1CN(CC2CC2)C[C@@H]1OCc1nc2cnccc2[nH]1 | 0.2441
CN(Cc1cnn(C)c1)C(=O)C1COCC(=O)N1Cc1ccccc1 (centres undefined) | 16.93
c1ccc(-c2nc(CN3CCCC3Cn3cncn3)cs2)cc1 (centres undefined) | -3.695
Cc1nc2cc(=O)[nH]n2c(C)c1CC(=O)NC(C)C | 6.511
Cc1nn(CC(=O)N2CCN(Cc3cnn(C)c3C)CC2)cc1Cl | 97.92
CCc1nccn1CCC(=O)N1CC(=O)N(c2ccccc2C)CC1C (centres undefined) | -5.04
COC(=O)N1CCc2ccc(NC(=O)c3cn(C)nn3)cc2C1 | 2.493
Cc1cc(C)c(CNC(=O)NCC(O)c2cccc(F)c2)c(=O)[nH]1 (centres undefined) | 0.6677
Cc1ccccc1CN1CCC(NCC2CNc3ccnn3C2)CC1 (centres undefined) | 8.316
c1ccc2[nH]c(C3CCN(Cc4nnc(C5CC5)o4)CC3)nc2c1 | -0.6702
O=C(c1ccnnc1)N1CC[C@H](OCC2CC2)[C@@H]1Cc1ccncc1 | 0.4029
